Experimental data: PubChem BioAssay (Tox21)
Results filed as inconclusive are left out. Active and inactive are the calls of the source. Unless noted, the call rests on the fitted dose curve; in most records, active means well fitted curve in the direction sought with a large enough effect in the repeat runs; inconclusive means weak or mixed curves; inactive means no such curve, though single readings can be large; an effect the other way counts as inactive or inconclusive.

What was measured:
[1] = qHTS RealTime-Glo MT Cell Viability Assay in HEK293 cells - 8 hour (AID 1224887); further: top concentration of the series differs between compounds; nearly all actives have a fitted effect of over 50% in size
Summary of the method: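 HEK293 + NanoLuc + prosubstrate, 600 cells/well; 5 h, 37 C/5% CO2; compound 23 nL in DMSO by pintool; 37 C; luminescence read at 0, 8, 16, 24, 32 and 40 h time points.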

[2] = A CellTox Green Cytotoxicity Assay to monitor cytotoxicity in HEK293 cells - 16 hour (AID 1224888); further: nearly all actives have a fitted effect of over 35% in size
Summary of the method: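 Tox21 screen in HEK293: membrane-impermeant cyanine dye fluoresces on binding dead-cell DNA; compound pinned 5 h post-seeding, plates held at 37 C, signal read repeatedly through 40 h.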

[3] = qHTS RealTime-Glo MT Cell Viability Assay in HepG2 cells - 0 hour (AID 1224889); further: nearly all actives have a fitted effect of over 50% in size
Summary of the method: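 Compound treatment began 5 h after plating HepG2 cells (600/well) with NanoLuc luciferase and prosubstrate. Plates stayed at 37 C for 40 h; luminescence was captured at six time points, 0 h through 40 h.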

[4] = A CellTox Green Cytotoxicity Assay to monitor cytotoxicity in HepG2 cells - 8 hour (AID 1224890); further: nearly all actives have a fitted effect of over 45% in size
Summary of the method: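 Measurements at 0, 8, 16, 24, 32 and 40 h of treatment captured CellTox Green fluorescence in HepG2 cells that had been co-plated with reagent and preincubated 5 h at 37 C/5% CO2.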

[5] = qHTS assay to identify small molecule antagonists of the estrogen receptor alpha (ER-alpha) signaling pathway using the BG1 cell line in the presence of 0.1 nM 17-beta-estradiol - cell viability counter screen (AID 1259241); further: nearly all actives have a fitted effect of over 40% in size
Summary of the method: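 Cells were plated and left 24 hr, compounds in DMSO were pinned in, 17beta-estradiol was added to 0.1 nM final, and after 22 hr CellTiter-Fluor reagent was added for 30 min before fluorescence was read.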

[6] = qHTS assay to identify small molecule antagonists of the androgen receptor (AR) signaling pathway using the MDA cell line in the presence of 0.5 nM R1881 - cell viability counter screen (AID 1259242); further: nearly all actives have a fitted effect of over 45% in size
Summary of the method: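 Concentration-response screen of compounds for toxicity in MDA-kb2 reporter cells: 16 hr at 37C with 0.5 nM R1881, endpoint live-cell protease fluorescence measured in the reporter wells.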

[7] = biological target: Androgen receptor (Homo sapiens) (UniProt P10275); assay: qHTS assay to identify small molecule antagonists of the androgen receptor (AR) signaling pathway using the MDA cell line in the presence of 0.5 nM R1881 (AID 1259243); further: nearly all actives have a fitted effect of over 50% in size
Androgen receptor (Homo sapiens), sequence (P10275 whole entry, looked up): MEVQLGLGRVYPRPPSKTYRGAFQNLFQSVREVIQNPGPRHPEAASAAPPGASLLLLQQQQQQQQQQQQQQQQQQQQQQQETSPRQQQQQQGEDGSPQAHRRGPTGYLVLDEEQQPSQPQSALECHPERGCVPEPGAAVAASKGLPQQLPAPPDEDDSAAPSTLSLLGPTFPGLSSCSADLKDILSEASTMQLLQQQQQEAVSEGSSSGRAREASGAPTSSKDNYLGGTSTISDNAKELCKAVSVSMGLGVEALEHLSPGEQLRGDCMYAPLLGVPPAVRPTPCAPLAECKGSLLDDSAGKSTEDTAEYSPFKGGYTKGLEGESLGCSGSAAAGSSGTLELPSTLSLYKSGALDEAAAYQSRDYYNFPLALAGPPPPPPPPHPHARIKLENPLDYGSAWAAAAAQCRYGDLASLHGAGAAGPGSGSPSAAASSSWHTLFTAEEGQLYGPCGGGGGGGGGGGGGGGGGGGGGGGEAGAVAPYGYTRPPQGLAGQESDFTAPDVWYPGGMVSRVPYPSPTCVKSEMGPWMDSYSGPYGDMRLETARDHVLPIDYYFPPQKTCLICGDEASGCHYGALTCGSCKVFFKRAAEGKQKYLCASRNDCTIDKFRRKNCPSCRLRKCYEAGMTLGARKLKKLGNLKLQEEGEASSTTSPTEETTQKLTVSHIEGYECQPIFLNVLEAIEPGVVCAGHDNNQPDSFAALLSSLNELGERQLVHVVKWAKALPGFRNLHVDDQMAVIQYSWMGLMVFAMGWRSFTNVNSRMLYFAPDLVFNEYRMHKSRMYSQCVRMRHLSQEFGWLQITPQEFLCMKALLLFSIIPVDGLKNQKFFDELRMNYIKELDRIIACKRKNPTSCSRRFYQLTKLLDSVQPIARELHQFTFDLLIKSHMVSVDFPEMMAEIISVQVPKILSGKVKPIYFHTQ
Summary of the method: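 With R1881 held at 0.5 nM (final), compound effects on MMTV-luciferase expression in MDA-kb2 cells were scored by luminescence after a 16 hr, 37C incubation.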

[8] = biological target: Estrogen receptor (Homo sapiens) (UniProt P03372); assay: qHTS assay to identify small molecule antagonists of the estrogen receptor alpha (ER-alpha) signaling pathway using the BG1 cell line in the presence of 0.1 nM 17-beta-estradiol (AID 1259244); further: nearly all actives have a fitted effect of over 50% in size
Estrogen receptor (Homo sapiens), sequence (P03372 whole entry, looked up): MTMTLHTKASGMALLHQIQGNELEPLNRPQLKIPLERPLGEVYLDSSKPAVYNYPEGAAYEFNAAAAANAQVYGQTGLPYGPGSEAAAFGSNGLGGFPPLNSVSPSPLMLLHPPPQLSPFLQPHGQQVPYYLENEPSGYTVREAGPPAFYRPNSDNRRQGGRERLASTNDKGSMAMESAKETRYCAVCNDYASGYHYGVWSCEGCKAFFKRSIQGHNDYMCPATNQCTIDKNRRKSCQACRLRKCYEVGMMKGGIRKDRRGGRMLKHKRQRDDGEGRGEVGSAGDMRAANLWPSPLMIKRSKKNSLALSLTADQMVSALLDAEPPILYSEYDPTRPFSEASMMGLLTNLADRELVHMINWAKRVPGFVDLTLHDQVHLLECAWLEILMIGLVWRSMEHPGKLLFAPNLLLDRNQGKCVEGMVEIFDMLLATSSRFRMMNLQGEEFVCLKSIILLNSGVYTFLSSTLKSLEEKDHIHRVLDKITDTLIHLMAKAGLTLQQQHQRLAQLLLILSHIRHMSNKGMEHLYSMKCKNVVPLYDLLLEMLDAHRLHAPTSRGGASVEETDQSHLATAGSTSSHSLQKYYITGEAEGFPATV
Summary of the method: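 Compounds were tested against 0.1 nM (final) 17beta-estradiol in VM7Luc4E2 cells, which express full-length ER-alpha and an ERE-luciferase reporter; luminescence was recorded following 22 h exposure.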

[9] = qHTS assay to identify small molecule HDAC inhibitors (AID 1259364);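 further: wild-type HCT-116 cells with endogenous class I/II HDAC activity; top concentration of the series differs between compounds; nearly all actives have a fitted effect of over 45% in size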
Summary of the method: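 Screening used wild-type human colon HCT-116 cells incubated overnight, dosed with compounds for 2 hours, and assayed with a homogeneous luminogenic HDAC I/II reagent for 30 minutes at room temperature.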

[10] = qHTS assay to identify small molecule HDAC inhibitors - cell viability counter screen (AID 1259365)
Summary of the method: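 Counter screen in wild-type HCT-116 cells: compounds dissolved in DMSO are pin-transferred onto overnight-plated cells and left 2hr at 37C. ATP-based CellTiter-Glo luminescence then measures viable cells.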

[11] = qHTS assay to identify small molecule agonists of the sonic hedgehog signaling (Shh) pathway - cell viability counter screen (AID 1259366); further: nearly all actives have a fitted effect of over 50% in size
Summary of the method: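 Cells are plated at 2,000 per well and left 4hr at 37C, 5% CO2 before compound addition. After 23hr of treatment, CellTiter-Fluor reagent is added for 1hr at 37C and fluorescence is measured.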

[12] = qHTS assay to identify small molecule antagonists of the sonic hedgehog signaling (Shh) pathway - cell viability counter screen (AID 1259367); further: nearly all actives have a fitted effect of over 55% in size
Summary of the method: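 Tox21 library chemicals were tested on a Gli1-Luc NIH/3T3 clone (2,000 cells/well) stimulated by conditioned medium; viability was quantified as fluorescence from CellTiter-Fluor reagent added at 23 hr.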

[13] = qHTS assay to identify small molecule agonists of the sonic hedgehog signaling (Shh) pathway (AID 1259368; calls by dose curve;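 further: NIH/3T3-derived 3T3Gli1-Luc cells carrying a stable Gli1-driven firefly luciferase reporter; series mostly up to about 92 µM; nearly all actives have a fitted effect of over 15% in size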)
Summary of the method: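 Hedgehog pathway agonism scored by increased firefly luciferase luminescence in 3T3Gli1-Luc cells treated 24 hr at 37 C; detection used a 30 min room-temperature reagent incubation.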

[14] = qHTS assay to identify small molecule antagonists of the sonic hedgehog signaling (Shh) pathway (AID 1259369; calls by dose curve; further: nearly all actives have a fitted effect of over 45% in size)
Summary of the method: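 NIH/3T3 stable Gli1-Luc clone, 2,000 cells/well, 4hr settle; cpd + conditioned medium 24hr; Luc reagent 30min RT; luminescence.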

[15] = biological target: Estrogen receptor beta (Homo sapiens) (UniProt Q92731); assay: qHTS assay to identify small molecule agonists of the estrogen receptor beta (ER-beta) signaling pathway (AID 1259377; active means well fitted activation curve with a large enough effect in the signal ratio in the repeat runs, not every such curve was filed as active; the % refers to the signal ratio)
Estrogen receptor beta (Homo sapiens), sequence (Q92731 whole entry, looked up, the tested form may be a part): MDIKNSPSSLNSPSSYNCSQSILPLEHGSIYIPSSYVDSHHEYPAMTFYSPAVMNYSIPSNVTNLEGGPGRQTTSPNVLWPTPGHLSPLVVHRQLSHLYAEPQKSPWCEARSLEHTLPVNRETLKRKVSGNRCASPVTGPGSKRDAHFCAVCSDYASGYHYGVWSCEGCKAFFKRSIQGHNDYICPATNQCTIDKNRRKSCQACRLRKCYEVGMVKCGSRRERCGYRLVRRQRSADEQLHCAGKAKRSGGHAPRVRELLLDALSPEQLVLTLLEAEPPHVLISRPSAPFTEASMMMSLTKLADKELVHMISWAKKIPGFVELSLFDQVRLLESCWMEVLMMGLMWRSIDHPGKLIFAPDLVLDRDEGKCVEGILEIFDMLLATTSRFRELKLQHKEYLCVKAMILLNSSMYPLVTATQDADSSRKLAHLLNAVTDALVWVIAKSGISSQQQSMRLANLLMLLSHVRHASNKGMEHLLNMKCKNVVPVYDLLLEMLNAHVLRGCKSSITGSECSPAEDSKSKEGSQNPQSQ
Summary of the method: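 Agonist mode cell assay in GripTite HEK293T cells expressing an ER-beta fusion that drives beta-lactamase from an Upstream Activator Sequence; 16 hr compound exposure at 37C, then 2 h LiveBLAzer B/G FRET substrate at room temperature, fluorescence read-out.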

[16] = biological target: Estrogen receptor beta (Homo sapiens) (UniProt Q92731); assay: qHTS assay to identify small molecule antagonists of the estrogen receptor beta (ER-beta) signaling pathway (AID 1259378; active means well fitted inhibition curve with a large enough effect in the signal ratio in the repeat runs, not every such curve was filed as active; the % refers to the signal ratio)
Summary of the method: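 ER-beta-UAS-bla HEK293T cells in 2% charcoal-stripped FBS medium treated with compound plus 1nM final 17-beta-estradiol for 16 hr at 37C. Beta-lactamase reporter read by FRET substrate fluorescence after 2 hours at room temperature.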

[17] = qHTS assay to identify small molecule agonists of the androgen receptor (AR) signaling pathway in the presence of an antagonist - cell viability counter screen (AID 1259379);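 further: MDA-kb2 human breast cancer cells carrying an MMTV luciferase reporter; series mostly up to about 92 µM; nearly all actives have a fitted effect of over 25% in size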
Summary of the method: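 MDA-kb2 viability measured by CellTiter-Fluor fluorescence in the same wells as the luciferase signal; nilutamide 3.0uM final; 15-point compound titration; 16 hr at 37C.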

[18] = qHTS assay to identify small molecule agonists of the estrogen receptor beta (ER-beta) signaling pathway - cell viability counter screen (AID 1259380); further: nearly all actives have a fitted effect of over 30% in size
Summary of the method: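 Measured: luminescence from CellTiter-Glo after 30 min at room temperature, added to wells already read for the LiveBLAzer FRET reporter (2 hr substrate); ER-beta-UAS-bla HEK293T cells had 16 hr compound treatment at 37C, 5% CO2.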

[19] = biological target: Androgen receptor (Homo sapiens) (UniProt P10275); assay: qHTS assay to identify small molecule agonists of the androgen receptor (AR) signaling pathway in the presence of an antagonist (AID 1259381; calls by dose curve; further: nearly all actives have a fitted effect of over 15% in size)
Summary of the method: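 Luminescent ONE-Glo read, 30min at room temperature, follows 16hr compound exposure (15 concentrations) of MDA-kb2 cells at 37C, 0% CO2, with nilutamide added at 3.0uM final.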
On the % scale 0 is the no-effect control and ±100 the full control effect.

O=c1cc[nH]cc1
inactive: Potency [1] | Potency [2] | Potency [3] | Potency [4] | Potency [5] | Potency [6] | Potency [7] | Potency [8] | Potency [9] | Potency [10] | Potency [11] | Potency [12] | Potency [13] | Potency [14] | outcome [15] | Potency [16] | Potency [17] | Potency [18] | Potency [19]

CC1=CC[C@@H](C(C)(C)O)CC1
inactive: Potency [1] | Potency [2] | Potency [3] | Potency [4] | Potency [5] | Potency [6] | Potency [7] | Potency [8] | Potency [9] | Potency [10] | Potency [11] | Potency [12] | Potency [13] | Potency [14] | Potency [17] | Potency [18] | Potency [19]

CN1CCN(C)CC1
inactive: Potency [1] | Potency [2] | Potency [3] | Potency [4] | Potency [5] | Potency [6] | Potency [7] | Potency [8] | Potency [9] | Potency [10] | Potency [11] | Potency [12] | Potency [13] | outcome [15] | Potency [17] | Potency [18] | Potency [19]

COc1cc2ncnc(Nc3cccc(Cl)c3)c2cc1OC
inactive: activity change, negative = cytotoxicity [1] -3.64% [at 15.8 µM] | activity change [2] -3.26% [at 15.8 µM, hits give high values] | activity change, negative = cytotoxicity [3] -27.3% [at 15.8 µM] | cytotoxicity increase [4] -18% [at 15.8 µM] | activity change, negative = cytotoxicity [5] -7.05% [at 19 µM] | viability change, negative = cytotoxic [6] -6.19% [at 19 µM] | activity, negative = inhibition [7] 23.3% [at 19 µM] | activity change, negative = inhibition [9] -7.18% [at 19 µM] | activity change, negative = cytotoxicity [10] 2.53% [at 19 µM] | viability change, negative = cytotoxic [12] -19.1% [at 19 µM] | activity change [13] -3.79% [at 18.9 µM, hits give high values] | activation [15] -5.03% [at 19 µM] | activity, negative = inhibition [16] -15.9% [at 19 µM] | activity change, negative = cytotoxicity [18] -15.7% [at 19 µM] | activation [19] -2.82% [at 19 µM]

N#CCCOCCC#N
inactive: Potency [1] | Potency [2] | Potency [3] | Potency [4] | Potency [5] | Potency [6] | Potency [7] | Potency [9] | Potency [10] | Potency [11] | Potency [12] | Potency [13] | outcome [15] | Potency [16] | Potency [17] | Potency [19]

COC(=O)c1ccc([N+](=O)[O-])cc1
inactive: Potency [1] | Potency [2] | Potency [3] | Potency [4] | Potency [5] | Potency [6] | Potency [7] | Potency [9] | Potency [10] | Potency [11] | Potency [12] | Potency [13] | Potency [14] | Potency [17] | Potency [18] | Potency [19]

N#Cc1ccc(C/C(=N/NC(=O)Nc2ccc(OC(F)(F)F)cc2)c2cccc(C(F)(F)F)c2)cc1
inactive: Potency [1] | Potency [2] | Potency [3] | Potency [4] | Potency [5] | Potency [6] | Potency [7] | Potency [8] | Potency [9] | Potency [10] | Potency [11] | Potency [12] | Potency [13] | Potency [17] | Potency [18] | Potency [19]
